Here are results for 26 compounds from PubChem BioAssay (Tox21).

Molecules are shown by their SMILES. Values without a mark were called inactive. Inconclusive results are not listed. Active and inactive are the calls of the source. Unless noted, calls come from the whole dose curve; as a rule, active = well fitted curve in the direction sought with a large enough effect in the repeat runs; inconclusive = weak or mixed curves; inactive = no such curve, though single readings can be large; an effect the other way counts as inactive or inconclusive.

Assay [1] is described as follows: A CellTox Green Cytotoxicity Assay to monitor cytotoxicity in HepG2 cells - 8 hour (AID 1224890). Note: nearly all actives have a fitted effect of over 45% in size. Note: potency is the fitted concentration of half-maximal effect. The method, boiled down: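 Fluorescent DNA-binding dye, 600 HepG2 cells/well, 5 h preincubation then compound in DMSO; same plates read at 0–40 h, 37 C.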
The nature of assay [2]: qHTS assay to identify small molecule antagonists of the estrogen receptor alpha (ER-alpha) signaling pathway using the BG1 cell line in the presence of 0.1 nM 17-beta-estradiol - cell viability counter screen (AID 1259241). Note: nearly all actives have a fitted effect of over 40% in size. The method, boiled down: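 VM7Luc4E2 cells (endogenous ER-alpha, 4×ERE-luciferase), hormone-starved 5 days in charcoal-stripped FBS, were treated with compounds plus 0.1 nM 17beta-estradiol for 22 hr at 37C; viability read in same wells as CellTiter-Fluor live-cell protease fluorescence.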
(qHTS replaces the single test concentration by a dilution series.)

A short description of assay [3]: qHTS assay to identify small molecule antagonists of the androgen receptor (AR) signaling pathway using the MDA cell line in the presence of 0.5 nM R1881 - cell viability counter screen (AID 1259242). Note: nearly all actives have a fitted effect of over 45% in size. The gist of the method: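 Human breast carcinoma MDA-kb2 cells, cultured without CO2, receive compounds alongside 0.5 nM (final) R1881 agonist. After 16 hr at 37C, viability is taken as live-cell protease signal.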

The nature of assay [4]: qHTS assay to identify small molecule HDAC inhibitors (AID 1259364). Note: potency is the fitted concentration of half-maximal effect.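 Note: wild-type HCT-116 cells with endogenous class I/II HDAC activity; nearly all actives have a fitted effect of over 45% in size.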 The gist of the method: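 After a 2 hr compound incubation (37C, 5% CO2), HCT-116 cells seeded at 1,500/well the day before received HDAC-Glo reagent; signal read as luminescence after 30 min at room temperature.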
The nature of assay [5]: qHTS assay to identify small molecule HDAC inhibitors - cell viability counter screen (AID 1259365). Note: series mostly up to about 92 µM; nearly all actives have a fitted effect of over 50% in size. The gist of the method: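 Wild-type HCT-116 cells were seeded at 1,500 per well, incubated overnight at 37 C, then exposed to compounds in DMSO for 2hr. Viability was read by CellTiter-Glo luminescence after 30min at room temperature.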
A short description of assay [6]: qHTS assay to identify small molecule phospholipidosis (PLD) inducers (AID 1259344; active = well fitted curve in the direction sought with a large enough effect; an effect the other way counts as inactive or inconclusive). The method, boiled down: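 After 4 h attachment on collagen I, HepG2 cells were dosed with compound alongside LipidTOX Red, kept 24 h at 37 C, fixed, and imaged for lamellar phospholipid pits.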
The nature of assay [7]: qHTS assay to identify small molecule antagonists of the sonic hedgehog signaling (Shh) pathway - cell viability counter screen (AID 1259367). Note: nearly all actives have a fitted effect of over 55% in size. Note: potency is the fitted concentration of half-maximal effect. The method, boiled down:
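Conditioned medium drove Shh signaling in 3T3 Gli1-Luc cells exposed to compounds at 37C and 5% CO2. Viability was determined from CellTiter-Fluor fluorescence, with reagent incubated 1 hr after 23 hr of treatment.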

Assay [8] is described as follows: qHTS assay to identify small molecule agonists of the sonic hedgehog signaling (Shh) pathway - cell viability counter screen (AID 1259366). Note: nearly all actives have a fitted effect of over 50% in size. Note: potency is the fitted concentration of half-maximal effect. The gist of the method: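 NIH/3T3-derived 3T3 Gli1-Luc cells (stable Gli1-responsive firefly luciferase reporter) were seeded, rested 4 hr at 37 C/5% CO2, then exposed to compounds in DMSO for 24 hr; viability was read by CellTiter-Fluor fluorescence in the same wells.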

For the compound `C[C@@H](CN(C)C)CN1c2ccccc2Sc2ccccc21`, the Potency entry in assay [1], in assay [2], in assay [3], in assay [4] and in assay [5] was “inactive” in each case.
Consider `Cc1ccc2c(Br)cc(Br)c(O)c2n1`, for which the Potency result in assay [1], in assay [2], in assay [3], in assay [6], in assay [5] and in assay [7] was “inactive” each time.
`OC[C@H]1O[C@@H](n2cnc3c(=S)nc[nH]c32)[C@H](O)[C@@H]1O`: the Potency result in assay [1], in assay [2], in assay [3], in assay [6], in assay [4] and in assay [5] was “inactive” in each case. The Potency entry in assay [8] and in assay [7] was “inactive” in each case.
Turning to `CCCCCCCCC(CCCCCC)C(=O)O` (stereo unspecified), the Potency entry in assay [1], in assay [2], in assay [3], in assay [4], in assay [5] and in assay [8] was “inactive” each time. Besides, the Potency result in assay [7] is “inactive”.
Turning to `CC(=O)Nc1ccc(C)cc1C`, the Potency entry in assay [1], in assay [2], in assay [3], in assay [4], in assay [5] and in assay [8] was “inactive” each time. Further, in assay [7], the Potency entry was “inactive”.
`CC(=O)OCC[N+](C)(C)C`: the Potency entry in assay [1], in assay [2], in assay [3], in assay [6], in assay [5] and in assay [8] was “inactive” in each case. The Potency result in assay [7] is “inactive”.
As for `CC(=O)NC1(c2cccc(F)c2)CCN(CC[C@@]2(c3ccc(Cl)c(Cl)c3)CN(c3ccccc3)C(=O)CO2)CC1`, the Potency result in assay [1], in assay [2], in assay [3], in assay [4] and in assay [5] was “inactive” throughout. For the same compound, the Potency in assay [8] is 24.4 µM (active).
As to `C=CC(=O)OCC1CC2CC1C1CCC(COC(=O)C=C)C21` (stereo unspecified), the Potency result in assay [1], in assay [2], in assay [3], in assay [4] and in assay [5] was “inactive” in each case.
On to `CCCCCCNC(=O)n1cc(F)c(=O)[nH]c1=O`, for which the Potency result in assay [1], in assay [2], in assay [3], in assay [6], in assay [4] and in assay [8] was “inactive” in each case. Also, the Potency entry in assay [7] is “inactive”.
For `O=C(Nc1cccc2c(=O)cc(-c3nn[nH]n3)oc12)c1ccc(OCCCCc2ccccc2)cc1`, the Potency in assay [1] was 21.3 µM (active). In addition, the Potency entry in assay [2], in assay [3], in assay [6], in assay [4], in assay [5] and in assay [8] was “inactive” throughout. Moreover, the Potency entry in assay [7] is “inactive”.
`COc1ccccc1N1CCN(CC(O)COc2cccc3ccccc23)CC1` (stereo unspecified): the Potency entry in assay [1], in assay [2], in assay [3], in assay [6], in assay [4] and in assay [7] was “inactive” each time.
Regarding `Oc1c(I)cc(I)c2cccnc12`, the Potency result in assay [1], in assay [2], in assay [3], in assay [6], in assay [4] and in assay [8] was “inactive” throughout. In addition, the Potency entry in assay [7] was “inactive”.
On to `CCCCCC[C@@H](O)C/C=C\CCCCCCCC(=O)O`, for which the Potency entry in assay [1], in assay [2], in assay [3], in assay [6], in assay [4] and in assay [5] was “inactive” each time. In addition, the Potency result in assay [8] and in assay [7] was “inactive” throughout.
As to `O=C(O)CCc1nc(-c2ccccc2)c(-c2ccccc2)o1`, the Potency entry in assay [1], in assay [2], in assay [3], in assay [6], in assay [4] and in assay [5] was “inactive” each time. Further, the Potency result in assay [8] and in assay [7] was “inactive” in each case.
`CC1CC(OC(=O)C(O)c2ccccc2)CC(C)(C)N1C` (stereo unspecified): the Potency result in assay [1], in assay [2], in assay [3], in assay [6], in assay [4] and in assay [5] was “inactive” throughout. Moreover, the Potency entry in assay [8] and in assay [7] was “inactive” in each case.
`CN1C(=O)OC(C)(C)C1=O`: the Potency result in assay [1], in assay [2], in assay [3], in assay [6], in assay [8] and in assay [7] was “inactive” each time.
Consider `O=C(O)c1cccc(-c2noc(-c3ccccc3F)n2)c1`, for which the Potency entry in assay [1], in assay [2], in assay [3], in assay [6], in assay [8] and in assay [7] was “inactive” each time. Besides, the Potency in assay [4] is 0.422 µM (active).
Consider `CCOC(=O)[C@H](CCc1ccccc1)N[C@@H](C)C(=O)N(CC(=O)O)C1Cc2ccccc2C1`, for which the Potency entry in assay [1], in assay [2], in assay [3], in assay [6], in assay [4] and in assay [8] was “inactive” throughout. Besides, in assay [7], the Potency entry is “inactive”.
`CO/N=C(/C(=O)N[C@@H]1C(=O)N2C(C(=O)O)=C(COC(N)=O)CS[C@H]12)c1ccco1`: the Potency entry in assay [1], in assay [2], in assay [3], in assay [6], in assay [8] and in assay [7] was “inactive” each time.
As to `O=C(O)C[C@H](NC(=O)OCc1ccccc1)C(=O)O`, the Potency result in assay [1], in assay [2], in assay [3], in assay [4], in assay [5] and in assay [8] was “inactive” in each case. The Potency result in assay [7] was “inactive”.
For `Cc1[nH]cnc1CN1CCc2c(c3ccccc3n2C)C1=O`, the Potency result in assay [1], in assay [2], in assay [3], in assay [6], in assay [4] and in assay [5] was “inactive” throughout. In addition, the Potency result in assay [8] and in assay [7] was “inactive” throughout.
For the compound `CCOC(=O)c1ccc(C#Cc2ccc3c(c2)C(C)(C)CCS3)nc1`, the Potency entry in assay [1], in assay [2], in assay [3], in assay [6], in assay [4] and in assay [5] was “inactive” each time. Moreover, the Potency result in assay [8] and in assay [7] was “inactive” throughout.
As to `CC[C@]1(O)C[C@H]2CN(CCc3c([nH]c4ccccc34)[C@@](C(=O)OC)(c3cc4c(cc3OC)N(C=O)[C@H]3[C@@](O)(C(=O)OC)[C@H](OC(C)=O)[C@]5(CC)C=CCN6CC[C@]43[C@@H]65)C2)C1`, the Potency result in assay [1], in assay [2], in assay [3] and in assay [4] was “inactive” in each case.
Turning to `COc1ccccc1Oc1c(NS(=O)(=O)c2ccc(C(C)(C)C)cc2)nc(-c2ncccn2)nc1OCCO`, the Potency entry in assay [1], in assay [2], in assay [3], in assay [6], in assay [4] and in assay [5] was “inactive” in each case. Moreover, in assay [8], the Potency entry is “inactive”. In addition, in assay [7], the Potency was 26.6 µM (active).
Regarding `CCCCCCCC/C=C\CCCCCCCCO`, the Potency result in assay [1], in assay [2], in assay [3], in assay [4], in assay [5] and in assay [8] was “inactive” throughout. The Potency result in assay [7] is “inactive”.
As for `COC(=O)C1=C(C)NC(C)=C(C(=O)O[C@@H]2CCCN(Cc3ccccc3)C2)[C@@H]1c1cccc([N+](=O)[O-])c1`, the Potency result in assay [1], in assay [2], in assay [3], in assay [6] and in assay [5] was “inactive” in each case.
